Measured values reported in PubChem BioAssay AID743320 (Broad Institute, 2014).
Results with a measured potency or affinity are listed apart. Activity calls are given as the source filed them.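 How the source made its calls: active means signal drop whose fitted half-maximal potency is at most twice the top valid dose tested; inconclusive means flat curve inhibiting 30 to 70 percent, or a poor fit; inactive means the rest.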

The molecules below were run against Endoplasmic reticulum aminopeptidase 2 (Homo sapiens) (UniProt Q6P179) (assay: inhibition of ERAP2 arginine-AMC cleavage – biochemical, fluorescence plate reader, cherry-picked, set 2, selectivity assay for selective ERAP1 modulator project, dose response (AID 743320)). Conditions: recombinant ERAP2, Arg-AMC fluorescence, 1 h; series mostly up to 11 µM; activity change, negative = inhibition: at the top concentration.
Endoplasmic reticulum aminopeptidase 2 (Homo sapiens), sequence (Q6P179 whole entry, looked up): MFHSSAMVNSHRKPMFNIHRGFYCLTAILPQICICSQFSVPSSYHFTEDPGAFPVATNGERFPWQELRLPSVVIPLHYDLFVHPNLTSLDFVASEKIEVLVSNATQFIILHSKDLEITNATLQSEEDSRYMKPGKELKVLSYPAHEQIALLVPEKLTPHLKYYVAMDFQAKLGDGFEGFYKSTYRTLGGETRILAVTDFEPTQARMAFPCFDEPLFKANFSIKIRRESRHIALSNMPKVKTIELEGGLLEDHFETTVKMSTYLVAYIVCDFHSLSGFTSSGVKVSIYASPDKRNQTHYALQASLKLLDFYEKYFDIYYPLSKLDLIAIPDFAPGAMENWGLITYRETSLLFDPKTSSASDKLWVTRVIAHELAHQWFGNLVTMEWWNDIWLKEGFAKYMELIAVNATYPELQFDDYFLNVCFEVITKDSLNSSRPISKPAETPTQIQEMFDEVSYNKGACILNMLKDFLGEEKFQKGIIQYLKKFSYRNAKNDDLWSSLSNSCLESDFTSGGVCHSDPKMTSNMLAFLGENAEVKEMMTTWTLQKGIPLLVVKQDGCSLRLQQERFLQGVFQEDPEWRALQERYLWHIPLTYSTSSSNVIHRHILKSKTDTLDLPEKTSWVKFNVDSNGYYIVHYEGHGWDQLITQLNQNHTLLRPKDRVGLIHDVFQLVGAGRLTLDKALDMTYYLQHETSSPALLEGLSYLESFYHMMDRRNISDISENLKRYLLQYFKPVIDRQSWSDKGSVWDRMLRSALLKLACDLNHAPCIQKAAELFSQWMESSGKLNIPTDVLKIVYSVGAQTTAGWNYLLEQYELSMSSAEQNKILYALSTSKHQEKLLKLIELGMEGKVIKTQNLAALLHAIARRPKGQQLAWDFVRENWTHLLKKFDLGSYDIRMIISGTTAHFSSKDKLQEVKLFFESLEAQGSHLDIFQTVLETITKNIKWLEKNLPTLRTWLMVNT

Activity change, negative = inhibition, inactive:
CCCNC(=O)C[C@@H]1CC[C@@H]2[C@H](COC[C@H](O)CN2C(=O)Nc2cccc(Cl)c2)O1 22.2%
COc1cccc(S(=O)(=O)N(C)C[C@@H]2Oc3ncccc3C(=O)N([C@H](C)CO)C[C@@H]2C)c1 4.98%
C[C@@H]1CCCCO[C@H](CN(C)C)[C@H](C)CN([C@H](C)CO)C(=O)c2cc(NS(=O)(=O)c3ccc(Cl)cc3)ccc2O1 16.7%
C[C@H]1CN([C@@H](C)CO)C(=O)c2cccc(NC(=O)Nc3ccc4c(c3)OCO4)c2O[C@@H]1CN(C)CC1CC1 12.8%
COc1ccc(S(=O)(=O)N(C)C[C@@H]2Oc3ncccc3C(=O)N([C@H](C)CO)C[C@@H]2C)cc1 11.3% [at 5.6 µM]
N#Cc1c(N)n(CCNC(=O)c2ccccc2)c2nc3ccccc3nc12 438%
COc1ccc(C(=O)O)cc1S(=O)(=O)Nc1cc(C(F)(F)F)ccc1N1CCCCC1 8.35%
COc1ccc(CN(C)C[C@H]2OCCCC[C@@H](C)Oc3ccc(NS(=O)(=O)c4cccs4)cc3C(=O)N([C@@H](C)CO)C[C@@H]2C)cc1 10.1%
COc1cc2cc(C(=O)N3CCN(Cc4ccc5c(c4)OCO5)CC3)c(=O)oc2cc1OC 139% [at 5.6 µM]
C[C@H](CO)N1C[C@H](C)[C@H](CN(C)Cc2ccncc2)Oc2c(NC(=O)Nc3ccc(C(F)(F)F)cc3)cccc2C1=O 4.68%
C[C@@H]1CCCCO[C@@H](CN(C)Cc2ccc(C(=O)O)cc2)[C@@H](C)CN([C@H](C)CO)C(=O)c2cc(NC(=O)Nc3cccc4ccccc34)ccc2O1 5.34%
NC(=NCCc1c[nH]c2ccccc12)NS(=O)(=O)c1cc(F)ccc1F 9.24%
C[C@H]1CN([C@@H](C)CO)C(=O)c2cccc(NC(=O)Nc3ccc(C(F)(F)F)cc3)c2O[C@@H]1CN(C)C 2.76%
COc1ccc(CN(C)C[C@@H]2OCCCC[C@@H](C)Oc3ccc(NS(=O)(=O)c4cccs4)cc3C(=O)N([C@H](C)CO)C[C@H]2C)cc1 1.04%
C[C@H](CO)N1C[C@H](C)[C@H](CN(C)CC2CCCCC2)Oc2c(NC(=O)Nc3ccc(C(F)(F)F)cc3)cccc2C1=O 11.4%
COc1ccc(CN(C)C[C@@H]2OCCCC[C@@H](C)Oc3ccc(NS(=O)(=O)c4cccs4)cc3C(=O)N([C@@H](C)CO)C[C@H]2C)cc1 -1.25%
COc1ccc(NC(=O)Nc2ccc3c(c2)C(=O)N([C@@H](C)CO)C[C@@H](C)[C@H](CN(C)Cc2ccc(C(=O)O)cc2)OCCCC[C@H](C)O3)cc1 37.6%
C[C@@H]1CN([C@H](C)CO)C(=O)c2cc(NC(=O)Nc3ccc(F)cc3)ccc2O[C@H]1CN(C)Cc1ccc(C(=O)O)cc1 1.24%
Cc1noc(C)c1NC(=O)Nc1ccc2c(c1)C(=O)N([C@H](C)CO)C[C@@H](C)[C@@H](CN(C)Cc1ccc(C(F)(F)F)cc1)OCCCC[C@@H](C)O2 -2.75%
C[C@@H]1CCCCO[C@H](CN(C)Cc2ccc(C(=O)O)cc2)[C@H](C)CN([C@@H](C)CO)C(=O)c2cc(NC(=O)Nc3ccc(C(F)(F)F)cc3)ccc2O1 11.3%
COc1ccc2c3c([nH]c2c1)[C@H](CO)N(Cc1cc(F)ccc1F)CC31CN(C)C1 11.2%
Cc1ccc(-c2cc(C(=O)N3CCCC3)c3ccccc3n2)s1 133%
C[C@@H]1CCCCO[C@@H](CN(C)Cc2ccccc2)[C@H](C)CN([C@H](C)CO)C(=O)c2cc(NS(=O)(=O)c3cccs3)ccc2O1 6.39%
COc1ccc(CN(C)C[C@H]2OCCCC[C@@H](C)Oc3ccc(NS(=O)(=O)c4cccs4)cc3C(=O)N([C@H](C)CO)C[C@H]2C)cc1 3.67%
CCCN(C)C[C@@H]1OCCCC[C@H](C)Oc2ccc(NC(=O)Nc3ccc(F)cc3)cc2C(=O)N([C@H](C)CO)C[C@@H]1C 10.8%
C[C@@H]1CCCCO[C@@H](CN(C)C(=O)CCC(F)(F)F)[C@@H](C)CN([C@@H](C)CO)C(=O)c2cc(NS(=O)(=O)c3ccccc3)ccc2O1 14.4% [at 2.6 µM]
COc1ccc(CN(C)C[C@@H]2OCCCC[C@H](C)Oc3ccc(NS(=O)(=O)c4cccs4)cc3C(=O)N([C@@H](C)CO)C[C@@H]2C)cc1 20.4%
COc1ccc(CN(C)C[C@@H]2OCCCC[C@@H](C)Oc3ccc(NS(=O)(=O)c4c(C)noc4C)cc3C(=O)N([C@@H](C)CO)C[C@@H]2C)cc1 -1%
COCCCn1c(C(=O)N2CCOCC2)cc2c(=O)n3ccccc3nc21 370%
